Experimental data published in the supplement of paper PMC9942566.
Where a name gives a salt, the structure may show the parent alone. ± gives the standard deviation of the averaged measurements.

Test system: Serratia marcescens K904 PosmB-luxCDABE reporter (pMQ747)
Test: PosmB-lux reporter fold induction (RLU/OD600 relative to no-compound control), highest over Biolog concentrations; higher = stronger Rcs reporter activation
Conditions: wild type K904; 4 h
Description: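 Serratia marcescens K904 (wild type) or its isogenic ΔrcsB mutant, carrying the Rcs-dependent PosmB-luxCDABE reporter plasmid pMQ747, was grown in LB at OD600 0.1 in Biolog Phenotype MicroArray plates PM11-20 for 4 h at 30-32°C. Each compound is present at 3-4 proprietary concentrations (not stated); per the Fig. S1 legend the value given is the highest fold over those wells. Three independent trials.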

| SMILES | PosmB-lux reporter fold induction |
| --- | --- |
| CC[C@H]1OC(=O)C[C@@H](O)[C@H](C)[C@@H](O[C@@H]2O[C@H](C)[C@@H](O[C@H]3C[C@@](C)(O)[C@@H](O)[C@H](C)O3)[C@H](N(C)C)[C@H]2O)[C@@H](CC=O)C[C@@H](C)C(=O)/C=C/C(C)=C/[C@@H]1CO[C@@H]1O[C@H](C)[C@@H](O)[C@@H](OC)[C@H]1OC [Tylosin] (Biolog plate: PM13, well positions: H9-12) | 1.21 ± 0.18 |
| CO/N=C(\C(=O)N[C@@H]1C(=O)N2C(C(=O)O)=C(COC(C)=O)CS[C@H]12)c1csc(N)n1 [cefotaxime] (Biolog plate: PM16, well positions: A2-4) | 0.992 ± 0.32 |
| O=P(O)(O)OP(=O)(O)O [sodium pyrophosphate decahydrate] (Biolog plate: PM18, well positions: A5-8) | 1.27 ± 0.59 |
| N=C(N)N [Guanidine hydrochloride] (Biolog plate: PM15, well positions: A5-8) | 1.84 ± 0.099 |
| CC[C@H]1OC(=O)[C@H](C)[C@@H](O[C@H]2C[C@@](C)(OC)[C@@H](O)[C@H](C)O2)[C@H](C)[C@@H](O[C@@H]2O[C@H](C)C[C@H](N(C)C)[C@H]2O)[C@](C)(O)C[C@@H](C)C(=O)[C@H](C)[C@@H](O)[C@]1(C)O [Erythromycin] (Biolog plate: PM11, well positions: F5-8) | 1.38 ± 0.32 |
| Nc1ccc2cc3ccc(N)cc3nc2c1 [proflavine] (Biolog plate: PM20, well positions: D1-4) | 1.15 ± 0.24 |
| Cc1onc(-c2ccccc2)c1C(=O)N[C@@H]1C(=O)N2[C@@H]1SC(C)(C)[C@@H]2C(=O)O [Oxacillin] (Biolog plate: PM12, well positions: B1-4) | 2.16 ± 0.46 |
| CN(C)[C@@H]1C(O)=C(C(N)=O)C(=O)[C@@]2(O)C(O)=C3C(=O)c4c(O)ccc(Cl)c4[C@@](C)(O)[C@H]3C[C@@H]12 [Chlortetracycline] (Biolog plate: PM11, well positions: A5-8) | 1.48 ± 0.4 |
| Cc1ccccc1C(OCCN(C)C)c1ccccc1 (stereo not given) [orphenadrine] (Biolog plate: PM20, well positions: B1-4) | 2.77 ± 1.3 |
| CSCCC(N)C(=O)NO (racemic) [DL-methionine hydroxamate] (Biolog plate: PM17, well positions: F5-8) | 1.74 ± 0.48 |
| c1cnc2c(c1)ccc1cccnc12 [1,10-Phenanthroline] (Biolog plate: PM15, well positions: C9-12) | 1.36 ± 0.36 |
| Oc1c(I)cc(Cl)c2cccnc12 [5-chloro-7-iodo-8-hydroxy-quinoline] (Biolog plate: PM16, well positions: A9-12) | 1.27 ± 0.55 |
| COc1ccc(CO)cc1OC [3,4-Dimethoxy-benzyl alcohol] (Biolog plate: PM15, well positions: F1-4) | 2.75 ± 1.1 |
| Nc1c2ccccc2nc2ccccc12 [9-Aminoacridine] (Biolog plate: PM14, well positions: B1-4) | 1.7 ± 0.1 |
| O=C(O)c1cn(C2CC2)c2cc(N3CCNCC3)c(F)cc2c1=O [ciprofloxacin] (Biolog plate: PM20, well positions: D5-8) | 1.63 ± 0.41 |
| CCCCCCCCCCCC[N+](C)(C)CCOc1ccccc1 [Domiphen bromide] (Biolog plate: PM15, well positions: D5-8) | 1.98 ± 0.26 |
| CCn1cc(C(=O)O)c(=O)c2cc(F)c(N3CCNCC3)cc21 [norfloxacin] (Biolog plate: PM16, well positions: B1-4) | 1.02 ± 0.2 |
| N.N.N.N.N.N.[Cl-].[Cl-].[Cl-].[Co+3] [hexammine cobalt (III) chloride] (Biolog plate: PM19, well positions: H1-4) | 1.64 ± 0.12 |
| [Cl][Mn][Cl] [Manganese chloride] (Biolog plate: PM13, well positions: G5-8) | 1.25 ± 0.2 |
| C/C=C/C=C/C(=O)O [sorbic acid] (Biolog plate: PM16, well positions: H9-12) | 2.12 ± 0.59 |

| SMILES | PosmB-lux reporter fold induction |
| --- | --- |
| O=c1ccc2ccccc2o1 [coumarin] (Biolog plate: PM19, well positions: A9-12) | 1.03 ± 0.14 |
| CCn1nc(C(=O)O)c(=O)c2cc3c(cc21)OCO3 [cinoxacin] (Biolog plate: PM16, well positions: D9-12) | 2.46 ± 0.85 |
| CN1CCN(CCCN2c3ccccc3Sc3ccc(C(F)(F)F)cc32)CC1 [Trifluoperazine] (Biolog plate: PM13, well positions: G9-12) | 1.34 ± 0.17 |
| C[C@@H]1NC(=O)[C@@H](N)CNC(=O)[C@H](C2CCNC(=N)N2)NC(=O)/C(=C/NC(N)=O)NC(=O)[C@H](CNC(=O)CC(N)CCCN)NC1=O.N=C1NCC[C@H]([C@@H]2NC(=O)/C(=C/NC(N)=O)NC(=O)[C@H](CNC(=O)C[C@@H](N)CCCN)NC(=O)[C@H](CO)NC(=O)[C@@H](N)CNC2=O)N1 [Capreomycin] (Biolog plate: PM11, well positions: D1-4) | 1.24 ± 0.1 |
| C[n+]1cc2c3c(ccc2c2ccc4cc5c(cc4c21)OCO5)OCO3 [Sanguinarine] (Biolog plate: PM14, well positions: A9-12) | 1.83 ± 0.71 |
| CN[C@@H]1[C@H](O)[C@H](NC)[C@H]2O[C@@]3(O)C(=O)C[C@@H](C)O[C@H]3O[C@@H]2[C@H]1O [Spectinomycin] (Biolog plate: PM12, well positions: G1-4) | 1.57 ± 0.26 |
| Cc1ncc([N+](=O)[O-])n1CC(O)CCl (stereo not given) [ornidazole] (Biolog plate: PM20, well positions: C9-12) | 1.61 ± 0.055 |
| O=C(O)CN(CCOCCOCCN(CC(=O)O)CC(=O)O)CC(=O)O (Biolog plate: PM14, well positions: H1-4) | 2.37 ± 0.77 |
| NC(=O)N/N=C/c1ccc([N+](=O)[O-])o1 [5-Nitro-2-furaldehyde semicarbazone] (Biolog plate: PM15, well positions: E5-8) | 1.67 ± 0.76 |
| CCn1cc(C(=O)O)c(=O)c2cnc(N3CCNCC3)nc21 [pipemidic acid] (Biolog plate: PM18, well positions: B5-8) | 1.46 ± 0.24 |
| O=[Si](O)O [sodium metasilicate] (Biolog plate: PM18, well positions: E1-4) | 1.11 ± 0.32 |
| CC1(C)S[C@@H]2[C@H](NC(=O)Cc3ccccc3)C(=O)N2[C@H]1C(=O)O [Penicillin G] (Biolog plate: PM12, well positions: A2-4) | 1.66 ± 0.23 |
| CC1(C)S[C@@H]2[C@H](NC(=O)C(C(=O)O)c3ccccc3)C(=O)N2[C@H]1C(=O)O (stereo not given in full) [Carbenicillin] (Biolog plate: PM14, well positions: G5-8) | 42 ± 28 |
| c1ccc(-c2ccccn2)nc1 [2,2'-Dipyridyl] (Biolog plate: PM13, well positions: B5-8) | 1.97 ± 0.26 |
| [Cl-].[Li+] [lithium chloride] (Biolog plate: PM17, well positions: F1-4) | 1.51 ± 0.57 |
| Nc1ccc(S(=O)(=O)Nc2ncccn2)cc1 [Sulfadiazine] (Biolog plate: PM12, well positions: E5-8) | 2.21 ± 0.27 |
| O=C(N[C@H](CO)[C@H](O)c1ccc([N+](=O)[O-])cc1)C(Cl)Cl [Chloramphenicol] (Biolog plate: PM14, well positions: F1-4) | 2.41 ± 1.1 |
| CN[C@@H]1[C@H](O[C@H]2[C@H](O[C@H]3[C@H](O)[C@@H](O)[C@H](NC(=N)N)[C@@H](O)[C@@H]3NC(=N)N)O[C@@H](C)[C@]2(O)CO)O[C@@H](CO)[C@H](O)[C@H]1O [dihydro-streptomycin] (Biolog plate: PM19, well positions: G5-8) | 1.47 ± 0.16 |
| NCC(=O)O [Glycine] (Biolog plate: PM13, well positions: F5-8) | 1.52 ± 0.2 |
| CO[C@@]1(NC(=O)Cc2cccs2)C(=O)N2C(C(=O)O)=C(COC(N)=O)CS[C@@H]21 [Cefoxitin] (Biolog plate: PM14, well positions: E1-4) | 4.05 ± 0.85 |
